Compounds with a hit are over-represented: about 2.4% of the library has one in this group of screens.
AmpC nodet inh = AmpC beta-lactamase inhibition, detergent-free assay; P00811; hit rate 1.8% among 71,000; Potency, µM (highest dose often 28.7 µM), for the others: top-dose activity change, negative = inhibition; AID 585; AmpC nitrocefin hydrolysis, absorbance 480 nm, no detergent; further: % of control where 0% means no effect
Target sequence (P00811 whole entry, looked up): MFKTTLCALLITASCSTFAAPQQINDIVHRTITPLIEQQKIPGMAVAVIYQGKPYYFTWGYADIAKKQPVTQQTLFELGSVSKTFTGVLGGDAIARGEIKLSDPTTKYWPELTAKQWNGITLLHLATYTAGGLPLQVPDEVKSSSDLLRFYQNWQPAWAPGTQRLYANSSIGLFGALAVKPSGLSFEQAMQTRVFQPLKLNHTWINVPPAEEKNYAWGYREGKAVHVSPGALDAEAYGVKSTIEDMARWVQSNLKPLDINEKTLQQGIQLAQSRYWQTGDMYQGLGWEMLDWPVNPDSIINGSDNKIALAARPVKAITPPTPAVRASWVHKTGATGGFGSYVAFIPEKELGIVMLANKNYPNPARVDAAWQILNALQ
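AmpC in 20 mM phosphate buffer pH 7.0 was preincubated 15 min at room temperature with compounds. Nitrocefin (800 uM stock) was then added and hydrolysis followed at 480 nm every 20 s for 4 min.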
Anthrax LT inh = inhibitors of anthrax lethal toxin internalization. Cells, anthrax lethal toxin internalization, FRET ratio (460/530). Potency, µM (titrated, usually from 40 µM), without a hit: top-dose activity change, negative = inhibition, most hits filed as inhibitors. hit rate 0.67% among 70,000; further: on the % scale 0 is the no-effect control and ±100 the full control effect; nearly all actives have a fitted effect of over 50% in size
SmPrx2 inh = inhibitors of Schistosoma mansoni peroxiredoxin 2 | S. mansoni Prx2 activity coupled to TGR/GSH (TGR is thioredoxin glutathione reductase), NADPH fluorescence loss, qHTS | Potency, µM | hit rate 0.07% among 65,000
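Activity is read as the drop in NADPH fluorescence (365/450 nm), recorded every 30 sec for 8 min after H2O2 addition. Prx2 is coupled to TGR-driven NADPH oxidation through glutathione, in phosphate buffer pH 7.4.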
AmpC det inh = blocks E. coli AmpC beta-lactamase in presence of detergent; P00811; purified AmpC, nitrocefin hydrolysis with detergent; Potency, µM (series often up to 28.7 µM), for the others: top-dose activity change, negative = inhibition; hit rate 0.09% among 71,000; AID 584; active means well fitted curve in the direction sought with a large enough effect; inconclusive means small, poorly fitted or top-dose-only effect; further: on the % scale 0 is the no-effect control and ±100 the full control effect
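E. coli AmpC (5.3 nM) in 20 mM phosphate pH 7.0 with 0.01% Triton X-100, preincubated 15 min RT with compound; nitrocefin (2 uL of 800 uM stock) hydrolysis followed by 480 nm absorbance every 20 s over 4 min.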
* hit, by the source's call; ? = inconclusive; / = no result given; [ ] = remark or other dose. Unless noted, the call rests on the fitted dose curve. Potency means the concentration at half of the fitted maximal effect.

SMILES	AmpC nodet inh	Anthrax LT inh	SmPrx2 inh	AmpC det inh
Cc1ccc2nc(NC(=O)CNS(=O)(=O)c3ccc(Br)s3)sc2c1	-23%	?	>57	9%
O=[N+]([O-])/C=C/c1ccccc1	-12%	4µM*	/	16%
Cc1noc(/C=C/c2ccco2)c1S(=O)(=O)N1CCC(C(=O)N(C)Cc2ccccc2)CC1	56%	-17%	>57	-4%
CCC(C)C(=O)Nc1nc2c(s1)C(=O)CC(C)(C)C2 (stereo not drawn)	4µM*[single pt active]	9%	>57	11%
C=CCSc1nnc(Cc2cc(=O)[nH]c(=O)[nH]2)n1-c1cc(C)ccc1C	4%	-26%	>57	14%
COc1ccc(C)cc1NC(=O)c1cc2c(CO)cnc(C)c2oc1=N	3.2µM*[single pt active]	?	>57	13%
CCOC(=O)c1c(NC(=O)c2cccs2)sc2c1CCCC2	-4%	-21%	/	11%
COc1cccc(Cn2nnc(C(=O)NCc3ccccc3Cl)c2N)c1	4µM*[single pt active]	?	/	11%
COc1cccc2c1C(=O)c1c(O)c3c(c(O)c1C2=O)C[C@@](O)(C(C)=O)C[C@@H]3O[C@H]1C[C@H](N)[C@H](O)[C@H](C)O1	144%	16µM*	>57	9%
O=C(NCc1nc2ccccc2[nH]1)c1cc2ccccc2oc1=O	-4%	2%	>57	-5%
COc1cccc(C(=O)Nc2ccc(C)cc2)c1	-15%	-17%	>57	2%
COc1ccc(C2CC(=O)N3CN(Cc4ccco4)CSC3=C2C#N)cc1 (stereo not drawn)	-4%	?	>57	-3%
O=C(Nc1ccc(O)cc1)C1CC=CCC1 (stereo not drawn)	13µM*[single pt active]	-1%	>57	7%
COc1cccc(C2CC(c3ccc(C)cc3)n3nc(N)nc3N2)c1 (stereo not drawn)	4µM*[single pt active]	6%	>57	12%
CCn1c(=O)c2cc(C(=O)NCCN3CCOCC3)sc2c2ccccc21	4µM*[single pt active]	-9%	>57	12%
CC(CN(C)Cc1ccccc1)OC(=O)C1COc2ccccc2O1 (stereo not drawn)	4µM*[single pt active]	5%	>57	10%
Cc1cccc(OCCSc2nnc(-c3ccoc3C)n2C)c1	37%	2%	>57	10%
CCOC(=O)CC(=O)Nc1c(C)cc(C)cc1C	4%	6%	>57	-3%
COc1nc(Nc2cccc(C(F)(F)F)c2)nc(OC)n1	-13%	-21%	>57	8%
CCOc1c(C(N)=O)c(-c2ccccc2)c2c(=O)[nH]c3ccccc3n12	13µM*	?	>57	1%
CC1(C)CC(=O)CC(=Nc2ccc3[nH]c(=O)[nH]c3c2)C1	-9%	-7%	/	4%
O=[N+]([O-])c1ccc2c(c1)S(=O)c1ccccc1-2 (stereo not drawn)	1%[5.75 µM]	3%[8 µM]	>57	-6%[5.75 µM]
CN(C)CCNc1oc(-c2ccccc2F)nc1C#N	4µM*[single pt active]	-8%	>57	13%
CC(=O)N1CSCC1C(=O)N1CCN(c2ccc(N3CCOCC3)nn2)CC1 (stereo not drawn)	2µM*[single pt active]	4%	/	12%
CS(=O)(=O)N(Cc1ccco1)CC(O)Cn1c2ccccc2c2ccccc21 (stereo not drawn)	87%	10µM*	>57	3%
SMILES	AmpC nodet inh	Anthrax LT inh	SmPrx2 inh	AmpC det inh
CN1CCN(/C=N/c2c(C#N)cnn2-c2ccccc2)CC1	4%	6%	>57	-5%
CC(C)Cc1cc(C(=O)Nc2sc3c(c2C#N)CCCC3)no1	4µM*[single pt active]	7.9µM*	>57	12%
COc1ccc2cc3cc(C(=O)Nc4ccc5c(c4)OCCO5)oc3nc2c1	48%	1µM*	>57	0%
CCCCN(CC)S(=O)(=O)c1cccc2cccnc12	10%	?	>57	13%
CSc1nnc(Cc2ccc3c(c2)OCO3)o1	0%	14%	>57	-3%
CCOc1ccc(OCC)c(NC(=O)C2COc3ccccc3O2)c1 (stereo not drawn)	4%	3%	>57	0%
O=C1c2sc3nc4c(c(=O)n3c2C(=O)N1c1ccccc1)CCC4	-13%	-21%	>57	12%
COC(=O)CN(c1ccc(C(C)C)cc1)S(=O)(=O)c1c(C)[nH]c(=O)[nH]c1=O	4µM*[single pt active]	-12%	>57	14%
O=c1nc2s/c(=C\c3ccco3)c(=O)n2nc1Cc1ccc(F)cc1	10µM*[single pt active]	-15%	>57	-5%
CNC(=O)c1c(I)c(C(=O)NCC(=O)Nc2c(I)c(C(=O)O)c(I)c(C(=O)NCCO)c2I)c(I)c(N(C)C(C)=O)c1I	-3%[12.8 µM]	-6%[3.58 µM]	>57	1%[12.8 µM]
CC1CCN(C(=O)CSc2nnc(Cn3c(=O)sc4ccccc43)n2C)CC1	?	2%	>57	16%
Cc1onc(-c2ccccc2Cl)c1C(=O)N[C@H]1C(=O)N2[C@H]1SC(C)(C)[C@H]2C(=O)O	0.0016µM*	2%[3.58 µM]	>57	0.002µM*
CCCCOC(=O)N1CCOCCOCCN(C(=O)OCCCC)CCOCCOCC1	114%	/	>57	-2%
Cc1ccc(CCNc2ccccc2)c[n+]1[O-]	16%	7%	>57	0%
Cc1cc(/C=N/n2cnnc2)c(C)n1-c1ccc(OCc2ccc(F)cc2)cc1	99%	13µM*	>57	-3%
CCN(CC)S(=O)(=O)c1ccc(C(=O)NCc2n[nH]c(=S)n2-c2ccccc2OC)cc1	7%	-3%	>57	-2%
O=C(c1ccccc1S(=O)(=O)NCc1ccccc1)N1CCCCC1	24%	-13%	>57	11%
CCOc1ccc(NC(=O)Cn2nnc(C(=O)NCc3ccccc3OC)c2N)cc1	-8%	?	>57	-5%
O=C(CSc1nnc(Cc2cc(=O)[nH]c(=O)[nH]2)n1-c1ccc(F)cc1)N1CCCCC1	4µM*[single pt active]	-5%	>57	9%
COc1cccc(-c2nc(NCc3ccccc3OC)c3ccccc3n2)c1	0%	13µM*	>57	10%
COc1ccc(C(=O)OC(C)CN2CCOCC2)cc1OC (stereo not drawn)	-4%	4%	>57	0%
Cc1ccc(-c2nc(NC(=O)CSc3nnc(C)s3)ns2)cc1	4µM*[single pt active]	-12%	>57	11%
COc1ccc(Cn2c(=O)[nH]c3cc(C(=O)NCc4ccc5c(c4)OCO5)ccc3c2=O)cc1	13µM*[single pt active]	-6%	>57	-4%
Cc1cc(NC(=O)c2cccc(COc3ccc(Br)cc3)c2)no1	4µM*[single pt active]	?	>57	29%
CCOC(=O)C1=C(NC#N)OC(C)=C(C)C1c1ccc(O)cc1 (stereo not drawn)	16%	-10%	>57	-4%
SMILES	AmpC nodet inh	Anthrax LT inh	SmPrx2 inh	AmpC det inh
O=C(CCCN1CCC2(CC1)C(=O)N(Cc1cccc(F)c1)CN2c1ccccc1)c1ccc(F)cc1	20µM*[single pt active]	?	>57	-9%
O=C1C2C3C=CC(C3)C2C(=O)N1CNc1ccccc1 (stereo not drawn)	2%	-7%	/	-2%
C[C@@H]1[C@H]2CC[C@@H]3[C@@H]4CC=C5C[C@@H](N(C)C)CC[C@]5(C)[C@@H]4CC[C@@]32CN1C	13%[12.8 µM]	4µM*	>57	-1%[12.8 µM]
O=c1cc(-c2ccc(Cl)c(Cl)c2)[nH][nH]1	13µM*[single pt active]	-12%	>57	1%
Cc1c(NC(=O)NCCN2C(=O)C3C4C=CC(C4)C3C2=O)c(=O)n(-c2ccccc2)n1C (stereo not drawn)	4µM*[single pt active]	3%	>57	16%
O=C(Nc1nc(-c2cc(Cl)sc2Cl)cs1)c1cccs1	0.32µM*	?	>57	9%
CCOc1ccc(S(=O)(=O)n2c(C)nc3ccccc32)cc1	4µM*[single pt active]	-20%	>57	14%

Assay outcomes from PubChem.
